High-throughput results from PubChem BioAssay.
miR-122 inh: miR-122 sensor activation. Huh7 psiCHECK-miR122 Renilla luciferase sensor, 48 h. activation, % at 12.5 µM. 340,000 tested, 0.14% active. AID 623901;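 active = mean activation of 30% or more, with every replicate also reaching 30%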;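 note: 0% = median of neutral control wells and 100% = median of positive control wells; higher luciferase signal means stronger suppression of miR-122 activity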
* = called active by the depositor. Shown is part of a subset that was picked to be rich in hits.

SMILES	miR-122 inh
C[C@H](CO)N1C[C@H](C)[C@H](CN(C)C(=O)c2cccnc2)Oc2cc(/C=C/c3ccccc3)ccc2S1(=O)=O	-3
C[C@@H]1CN([C@H](C)CO)C(=O)c2cc(-c3cccc(F)c3)cnc2O[C@H]1CN(C)C(=O)c1cccc(F)c1	0
COc1ccccc1NC(=O)N(C)C[C@H]1Oc2ncc(C#CCC(C)C)cc2C(=O)N([C@@H](C)CO)C[C@H]1C	-3
Cc1ccc(S(=O)(=O)N(C)C[C@H]2Oc3ncc(C#CCC(C)C)cc3C(=O)N([C@H](C)CO)C[C@@H]2C)cc1	-54
C[C@@H]1CN([C@@H](C)CO)C(=O)Cc2cc(NC(=O)Nc3ccc(C(F)(F)F)cc3)ccc2O[C@H]1CN(C)Cc1ccc(Oc2ccccc2)cc1	35*
COc1ccccc1C#Cc1cnc2c(c1)C(=O)N([C@H](C)CO)C[C@H](C)[C@@H](CN(C)C(=O)c1ccc3c(c1)OCO3)O2	35*
C[C@H]1CN([C@@H](C)CO)C(=O)c2cc(-c3ccc(C#N)cc3)cnc2O[C@@H]1CN(C)CC1CCOCC1	0
C[C@H]1CN([C@@H](C)CO)C(=O)c2cccc(NC(=O)C3CC3)c2O[C@@H]1CN(C)Cc1ccc(C(F)(F)F)cc1	-113
CCC(=O)Nc1ccc2c(c1)OC[C@@H](C)N(C(=O)c1ccccc1F)C[C@H](C)[C@@H](OC)CN(C)C2=O	-3
COc1ccccc1CNS(=O)(=O)c1ccc(-c2cc(C)no2)cc1	-95
CO[C@H]1CN(C)C(=O)c2ccc(NS(=O)(=O)c3ccc(C)cc3)cc2OC[C@H](C)N(C)C[C@H]1C	5
Cc1ccc(-c2ccc3c(c2)O[C@H](CN(C)Cc2cncnc2)[C@H](C)CN([C@@H](C)CO)S3(=O)=O)cc1	57*
C[C@@H]1CN([C@H](C)CO)C(=O)c2cccc(NC(=O)NC3CCCCC3)c2O[C@H]1CN(C)Cc1ccc(Cl)c(Cl)c1	-118
CCC(=O)Nc1ccc2c(c1)C(=O)N(C)C[C@@H](OC)[C@H](C)CN(Cc1ccccc1OC)[C@@H](C)CO2	2
C/C=C/c1cnc2c(c1)C(=O)N([C@@H](C)CO)C[C@H](C)[C@@H](CN(C)C(=O)Cc1cccnc1)O2	-3
C[C@@H]1CN([C@H](C)CO)C(=O)c2cc(NC(=O)Cc3ccccc3)ccc2O[C@@H](C)CCCCO[C@H]1CN(C)Cc1ccc(C(F)(F)F)cc1	31*
CCn1c(CCNC(=O)c2ccc(OC)cc2)nnc1SCC(=O)Nc1ccccc1F	-120
COCC#Cc1cnc2c(c1)C(=O)N([C@@H](C)CO)C[C@@H](C)[C@H](CN(C)S(=O)(=O)c1cccc(OC)c1)O2	1
CCC(=O)Nc1ccc2c(c1)OC[C@@H](C)N(C(=O)c1ccccc1F)C[C@@H](C)[C@@H](OC)CN(C)C2=O	-5
C[C@@H]1CN([C@@H](C)CO)S(=O)(=O)c2ccc(-c3ccncc3)cc2O[C@H]1CN(C)Cc1ccccn1	1
CNC[C@@H]1Oc2cc(-c3cccc(F)c3)ccc2S(=O)(=O)N([C@@H](C)CO)C[C@H]1C	3
C[C@H]1CN([C@@H](C)CO)C(=O)c2cc(C#Cc3ccccc3F)cnc2O[C@@H]1CN(C)S(=O)(=O)c1ccccc1	2
C[C@H](CO)N1C[C@H](C)[C@@H](CN(C)C(=O)C2CC2)Oc2ncc(C#Cc3cccc(F)c3)cc2C1=O	-1
Cc1ccc(-c2ccc3c(c2)O[C@H](CN(C)C(=O)CC2CC2)[C@H](C)CN([C@@H](C)CO)S3(=O)=O)cc1	53*
CCCN(C)C[C@@H]1Oc2ncc(/C=C/c3ccccc3)cc2C(=O)N([C@H](C)CO)C[C@@H]1C	4
SMILES	miR-122 inh
C[C@@H]1CN([C@H](C)CO)S(=O)(=O)c2ccc(C#CC3CC3)cc2O[C@@H]1CN(C)C(=O)C1CC1	14
O=S(=O)(Nc1nccs1)c1ccc(NS(=O)(=O)c2cccs2)cc1	39*
CCC(=O)N(C)C[C@@H]1Oc2cc(C#C[C@@H](C)O)ccc2S(=O)(=O)N([C@@H](C)CO)C[C@@H]1C	7
COc1ccccc1-c1ccc2c(c1)O[C@@H](CN(C)C(C)=O)[C@H](C)CN([C@@H](C)CO)S2(=O)=O	1
CCCNC(=O)N(C)C[C@H]1Oc2ncc(C#C[C@H](C)O)cc2C(=O)N([C@H](C)CO)C[C@H]1C	3
CN1C(=O)c2cc(NC(=O)c3cccs3)ccc2OC[C@H]2O[C@H](CC(=O)NCC(F)(F)F)CC[C@H]21	50*
Cc1ccc(-c2ccc3c(c2)O[C@@H](CN(C)Cc2cccc(C(=O)O)c2)[C@@H](C)CN([C@@H](C)CO)S3(=O)=O)cc1	2
O=S(=O)(c1ccccc1)N1C[C@H]2[C@@H](c3ccccc31)[C@@H](CO)N2Cc1ccc2c(c1)OCO2	-140
CN1C(=O)c2cc(NC(=O)c3ccc(C(F)(F)F)cc3)ccc2OC[C@H]2O[C@H](CC(=O)NC3Cc4ccccc4C3)CC[C@@H]21	63*
C[C@H]1CN([C@@H](C)CO)C(=O)c2cc(-c3ccc(C(=O)N(C)C)cc3)cnc2O[C@@H]1CN(C)Cc1ccc(C(=O)O)cc1	3
Cc1ccc(S(=O)(=O)Nc2ccc3ccccc3c2)cc1	-118
COc1cccc(NC(=O)N(C)C[C@@H]2Oc3ncc(C#Cc4ccccc4)cc3C(=O)N([C@@H](C)CO)C[C@H]2C)c1	4
C[C@H](CO)N1C[C@H](C)[C@@H](CN(C)S(=O)(=O)c2ccc(F)cc2)Oc2ncc(/C=C/c3ccccc3)cc2C1=O	0
CO[C@H]1CN(C)C(=O)c2cc(NC(=O)c3nc4ccccc4s3)ccc2OC[C@@H](C)N(Cc2ccncc2)C[C@H]1C	-2
CCCNC(=O)N(C)C[C@H]1Oc2cc(-c3ccccc3)ccc2S(=O)(=O)N([C@@H](C)CO)C[C@H]1C	-6
C[C@H](CO)N1C[C@H](C)[C@H](CN(C)C(=O)C2CC2)Oc2cc(C#Cc3cccnc3)ccc2S1(=O)=O	-2
C[C@@H]1CN([C@H](C)CO)C(=O)c2cc(-c3cccc(C#N)c3)cnc2O[C@@H]1CN(C)C	-8
C[C@H](CO)N1C[C@H](C)[C@@H](CN(C)Cc2ccncc2)Oc2ncc(C#Cc3cccnc3)cc2C1=O	4
COc1ccc(CN(C)C[C@@H]2Oc3c(NC(=O)C4CCCCC4)cccc3C(=O)N([C@H](C)CO)C[C@H]2C)cc1	-98
NC(=O)C1CCN(C2=C(Cl)C(=O)c3ccccc3C2=O)CC1	70*
O=C(Cc1ccccc1)N1C[C@@H]2[C@H](c3ccccc31)[C@H](CO)N2C(=O)Nc1ccc(F)cc1	-92
C[C@@H]1CN([C@@H](C)CO)S(=O)(=O)c2ccc(-c3ccncc3)cc2O[C@H]1CN(C)C(=O)Nc1ccc(F)cc1	7
C[C@H]1CN([C@@H](C)CO)S(=O)(=O)c2ccc(C#CCC3CCCC3)cc2O[C@@H]1CN(C)C(=O)c1ccccn1	-50
C[C@H](CO)N1C[C@H](C)[C@@H](CN(C)Cc2ccccc2F)Oc2ncc(/C=C/c3ccccc3)cc2C1=O	-1
C/C(=N\NC(=O)C(C)Oc1ccc([N+](=O)[O-])cc1)c1ccccn1 (stereo not drawn)	32*
SMILES	miR-122 inh
C[C@H]1CN([C@@H](C)CO)S(=O)(=O)c2ccc(C#CC3CCCC3)cc2O[C@H]1CN(C)CC1CC1	0
COc1ccc(C#Cc2cnc3c(c2)C(=O)N([C@@H](C)CO)C[C@H](C)[C@@H](CN(C)CC2CCCC2)O3)cc1	-6
Cc1ccccc1NCN1C(=O)C2C3C=CC(C3)C2C1=O (stereo not drawn)	34*
COCC(=O)N(C)C[C@H]1Oc2cc(C#Cc3cccnc3)ccc2S(=O)(=O)N([C@@H](C)CO)C[C@H]1C	59*
CCS(=O)(=O)Nc1ccc2c(c1)C(=O)N(C)C[C@H](OC)[C@H](C)CN[C@@H](C)CO2	-1
Cc1cc(C)c2c(c1)/C(=C/C(=O)c1ccc(Br)s1)C(=O)N2	43*
C[C@@H]1CN([C@H](C)CO)C(=O)c2cc(NC(=O)Cc3cn(C)c4ccccc34)ccc2O[C@@H]1CN(C)S(=O)(=O)c1ccc(Cl)cc1	-101
C[C@H]1CN([C@@H](C)CO)C(=O)c2cc(C#CC3(O)CCCC3)cnc2O[C@@H]1CN(C)Cc1ccncc1	2
